Reference: PubChem BioAssay (NCI)
“And” between values parts separate entries of the source, which are not always exact repeats. Equal values may be shown once. Compounds without any hit were thinned out: in the full panel of roughly 83,000, 20% have a hit.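 Single-dose data. Exposure time 48 hours. Values below 10 considered active.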 The source made the active and inactive calls.

Key:
Assay in all cases: NCI-60 one-dose screen, 48 h (100 = growth as untreated, 0 = no growth, -100 = all killed)
Conditions in all cases: 10 µM unless noted
[1] = tested on: T-47D breast
[2] = tested on: BT-549 breast
[3] = tested on: MDA-MB-435 melanoma
[4] = tested on: SW-620 colon
[5] = tested on: MCF7 breast
[6] = tested on: HCT-116 colon
[7] = tested on: HCC-2998 colon
[8] = tested on: KM12 colon

Compound | growth [1] | growth [2] | growth [3] | growth [4] | growth [5] | growth [6] | growth [7] | growth [8]
CC(/C=N/N1C(=O)c2ccccc2C1=O)c1ccccc1 (stereo not given) | 98.7% (inactive) | 113% (inactive) | 91.6% (inactive) | 106% (inactive) | 97.5% (inactive) | 108% (inactive) | 106% (inactive) | 113% (inactive)
CCN(CC)CCCC(C)Nc1ccnc2cc(Oc3ccccc3)ccc12 (stereo not given) | 28.8% (inactive) and 83.9% (inactive) | 62.9% (inactive) and 86% (inactive) | 2.5% (active) and 24.4% (inactive) | – | 55.3% (inactive) and 82.7% (inactive) | 32% (inactive) and 54.9% (inactive) | 90.9% (inactive) and 77.7% (inactive) | 78.5% (inactive) and 87.2% (inactive)
CC(=O)Nc1cccc2c1CCCC2 | 92.7% (inactive) | 97% (inactive) | 103% (inactive) and 110% (inactive) | – | 92.1% (inactive) and 91.2% (inactive) | 97.5% (inactive) and 102% (inactive) | 99.8% (inactive) and 95.3% (inactive) | 102% (inactive) and 103% (inactive)
N#C/C(=C/c1c(O)ccc2ccccc12)C(N)=O | 87.5% (inactive) | 93.7% (inactive) | 104% (inactive) | 94.6% (inactive) | 95.1% (inactive) | 101% (inactive) | – | 93.8% (inactive)
Cc1cc(-c2ccc(NS(=O)(=O)c3ccccc3)c(C)c2)ccc1NS(=O)(=O)c1ccccc1 | 78.7% (inactive) and 105% (inactive) | 79.7% (inactive) | 92.5% (inactive) and 102% (inactive) | – | 60.4% (inactive) and 82.9% (inactive) | 70.7% (inactive) and 101% (inactive) | 100% (inactive) and 110% (inactive) | 72.3% (inactive) and 90.1% (inactive)
N#CCCOc1ccccc1 | 96.5% (inactive) | 88.2% (inactive) | 96.4% (inactive) | 106% (inactive) | 94.1% (inactive) | 106% (inactive) | 110% (inactive) | 106% (inactive)
ClC/C=C/CSc1ncnc2nc[nH]c12 | 98% (inactive) and 99.5% (inactive) | 102% (inactive) and 158% (inactive) | 108% (inactive) and 103% (inactive) | – | 99.8% (inactive) and 93.7% (inactive) | 105% (inactive) | 106% (inactive) and 108% (inactive) | 113% (inactive) and 105% (inactive)
CC[N+](CC)(CC(=O)Nc1c(C)cccc1C)Cc1ccccc1 | 86.9% (inactive) and 95.1% (inactive) | 63.8% (inactive) and 106% (inactive) | 94.7% (inactive) and 99.3% (inactive) | 90.1% (inactive) and 97.1% (inactive) | 95.7% (inactive) and 99.8% (inactive) | 97.3% (inactive) and 100% (inactive) | 102% (inactive) | 101% (inactive) and 88.9% (inactive)
CCOC(=O)C(C(=O)OCC)C(c1ccccc1)N1CCN(c2ccccc2)CC1 (stereo not given) | 108% (inactive) and 98.7% (inactive) | 103% (inactive) and 104% (inactive) | 102% (inactive) and 100% (inactive) | – | 97.8% (inactive) and 97.5% (inactive) | 98.3% (inactive) and 99.3% (inactive) | 114% (inactive) and 111% (inactive) | 111% (inactive) and 98.6% (inactive)
CC(CN=Cc1ccccc1O)N=Cc1ccccc1O (stereo not given) | 96.9% (inactive) and 94.2% (inactive) | 67.1% (inactive) and 118% (inactive) | 94% (inactive) and 122% (inactive) | 110% (inactive) and 96.8% (inactive) | 94.9% (inactive) and 95.8% (inactive) | 104% (inactive) and 102% (inactive) | – | 102% (inactive) and 113% (inactive)
c1ccc2cc(C[n+]3ccn(Cc4ccc5ccccc5n4)c3)ccc2c1 | -5.71% (active) and 13.1% (inactive) | -15.9% (active) and 12.2% (inactive) | 4.58% (active) and 19.6% (inactive) | 18.9% (inactive) and 56.4% (inactive) | 9.04% (active) | 2.66% (active) | 11.1% (inactive) and 30.9% (inactive) | -7.63% (active) and 12.6% (inactive)
COc1ccc(-c2ncnc3c2ncn3C/C=C/CCl)cc1 | 67.9% (inactive) and 92.5% (inactive) | 53.8% (inactive) and 87.2% (inactive) | 57.8% (inactive) and 81.6% (inactive) | 61.1% (inactive) and 74.7% (inactive) | 40.2% (inactive) and 55.6% (inactive) | 46.6% (inactive) and 76.8% (inactive) | 91.2% (inactive) and 95.4% (inactive) | 85.4% (inactive) and 102% (inactive)
O=Nc1ccc(O)cc1 | 87.5% (inactive) and 85.2% (inactive) | 83% (inactive) | 104% (inactive) and 108% (inactive) | 86.1% (inactive) and 94.1% (inactive) | 84.6% (inactive) and 93.4% (inactive) | 103% (inactive) and 78.3% (inactive) | 101% (inactive) and 104% (inactive) | 101% (inactive) and 94.7% (inactive)
O=[N+]([O-])c1ccc(Oc2ccccc2)cc1 | 116% (inactive) and 100% (inactive) | 83.9% (inactive) and 106% (inactive) | 101% (inactive) and 131% (inactive) | – | 105% (inactive) and 95.2% (inactive) | 98.2% (inactive) and 106% (inactive) | 102% (inactive) and 105% (inactive) | 101% (inactive) and 105% (inactive)
CC1=C[C@H]2c3c(c(O)c(O)c4oc5cc(O)cc(O)c5c(=O)c34)[C@H](c3cc(O)c(O)c4oc5cc(O)cc(O)c5c(=O)c34)[C@H]2C(C)(C)C1 | -1.57% (active) | 7.04% (active) and -11.3% (active) | -69.8% (active) and -76.7% (active) | -37.8% (active) and -80.9% (active) | -19.7% (active) and -76.5% (active) | -61.9% (active) and -52.5% (active) | 14.3% (inactive) and -61% (active) | -27% (active) and -71.5% (active)
CN(C)CCC(=O)c1ccc(Cl)cc1 | 110% (inactive) and 97.4% (inactive) | 107% (inactive) and 98.8% (inactive) | 113% (inactive) and 110% (inactive) | 103% (inactive) and 108% (inactive) | 90.6% (inactive) and 86.2% (inactive) | 101% (inactive) and 102% (inactive) | 97.3% (inactive) | 108% (inactive) and 109% (inactive)
Cc1c(Cl)cccc1NCN1C(=O)c2ccccc2C1=O | 94.4% (inactive) | 106% (inactive) | 104% (inactive) | – | 97.6% (inactive) | 116% (inactive) | 111% (inactive) | 103% (inactive)
CCN(CC)CCNc1cc(-c2cccc(OC(F)(F)F)c2)nc2ccc(N3CCCC3)cc12 | 64.4% (inactive) and -11.2% (active) and 20.9% (inactive) | -70.7% (active) and 34.3% (inactive) and 62.7% (inactive) | -4.48% (active) and -55% (active) and -33.6% (active) | – | 6.94% (active) and -27.3% (active) and -21.5% (active) | -88% (active) and -45.7% (active) and 4.4% (active) | 23.8% (inactive) and -45.2% (active) and -4.48% (active) | 32.3% (inactive) and -1.83% (active) and 9.39% (active)
Cc1cc(C)c(N)c(Br)c1 | – | 108% (inactive) and 88.8% (inactive) | 114% (inactive) and 104% (inactive) | 111% (inactive) and 104% (inactive) | 103% (inactive) | 110% (inactive) and 95.8% (inactive) | 112% (inactive) | 106% (inactive) and 102% (inactive)
CNc1ccc2nc3ccc(=[N+](C)C)cc-3sc2c1 | – | 49.1% (inactive) | -63.5% (active) and -47% (active) | 0.782% (active) and 2.58% (active) | -65.8% (active) and -27.2% (active) | -8.61% (active) and -49.3% (active) | 31.5% (inactive) and 33.6% (inactive) | 18.2% (inactive) and 14.2% (inactive)
Nc1ncnc2c1ncn2C1CC(O)C(CO)O1 (stereo not given) | 112% (inactive) and 99.1% (inactive) | – | 105% (inactive) and 107% (inactive) | 115% (inactive) and 105% (inactive) | 96.1% (inactive) and 97.1% (inactive) | 103% (inactive) and 100% (inactive) | -17.3% (active) and 119% (inactive) | 114% (inactive) and 107% (inactive)
